Measurements taken from PubChem BioAssay (NCI).
Compounds without any hit were thinned out: in the full panel of roughly 79,000, 15% have a hit. Values without a mark were called inactive. Active and inactive are the calls of the source. Rule as the data show it: active = growth inhibition above about 70%; inactive = the rest.

Legend:
[1] = NCI Yeast Anticancer Drug Screen. Data for the rad50 strain (AID 155);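 also: 0% = growth of vehicle-only cultures of the same strain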; settings: S. cerevisiae rad50 strain growth inhibition, stronger effect = higher value
Procedure, shortened: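 Growth of the mutant yeast was measured after compound exposure and referenced to vehicle-treated cultures.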

[2] = NCI Yeast Anticancer Drug Screen. Data for the mec2-1 strain (AID 157); settings: S. cerevisiae mec2-1 strain, stronger effect = higher value
Procedure, shortened: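 Readout is yeast growth inhibition, normalised to vehicle-treated controls, in the mec2-1 strain exposed to compound.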

[3] = NCI Yeast Anticancer Drug Screen. Data for the sgs1 mgt1 strain (AID 161);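 also: 0% = growth of cultures given vehicle only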; settings: S. cerevisiae sgs1 mgt1 strain, stronger effect = higher value
Procedure, shortened: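 Compounds are added to genetically altered yeast, and growth is compared with cultures given vehicle alone to give percent inhibition.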

[4] = NCI Yeast Anticancer Drug Screen. Data for the cln2 rad14 strain (AID 165);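 also: 0% = growth equal to vehicle treated cultures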; settings: S. cerevisiae cln2 rad14 strain, stronger effect = higher value
Procedure, shortened: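 Relative to vehicle controls, growth inhibition of compound-treated cln2 rad14 yeast was recorded.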

[5] = NCI Yeast Anticancer Drug Screen. Data for the bub3 strain (AID 167); settings: S. cerevisiae bub3 mutant strain, stronger effect = higher value
Procedure, shortened: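 Whole-cell yeast assay. The mutant strain was incubated with compounds, and growth inhibition was determined by comparison with vehicle-treated cells.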

[6] = NCI Yeast Anticancer Drug Screen. Data for the mlh1 rad18 strain (AID 175); settings: S. cerevisiae mlh1 rad18 strain growth inhibition, stronger effect = higher value
Procedure, shortened: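 Test agents were incubated with a yeast strain of defined genotype (DNA damage repair defect). Inhibition of growth was derived by comparison with vehicle-exposed cultures.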

[7] = at 5.0 µM (retest, dose inferred, filed as 0.5)
[8] = at 50.0 µM (retest, dose inferred, filed as 5.0)

| Structure (SMILES) | growth inhibition [1, 7] | growth inhibition [1, 8] | growth inhibition ([1]; at 50.0 µM) | growth inhibition [2, 7] | growth inhibition [2, 8] | growth inhibition ([2]; at 50.0 µM) | growth inhibition [3, 7] | growth inhibition [3, 8] | growth inhibition ([3]; at 50.0 µM) | growth inhibition [4, 7] | growth inhibition [4, 8] | growth inhibition ([4]; at 50.0 µM) | growth inhibition [5, 7] | growth inhibition [5, 8] | growth inhibition ([5]; at 50.0 µM) | growth inhibition [6, 7] | growth inhibition [6, 8] | growth inhibition ([6]; at 50.0 µM) |
| --- | --- | --- | --- | --- | --- | --- | --- | --- | --- | --- | --- | --- | --- | --- | --- | --- | --- | --- |
| CCOc1ccccc1N1C(=O)C=CC1=O | 57% | 67% | 92% (active) | 60% | 75% (active) | 93.6% (active) | 99% (active) | 100% (active) | 93.8% (active) | 99% (active) | 100% (active) | 90.5% (active) | 100% (active) | 100% (active) | 92.3% (active) | 42% | 58% | 92.5% (active) |
| N#CSCC(=O)c1ccc(Cl)cc1 | 43% | 61% | 89.5% (active) | 60% | 63% | 91% (active) | 92% (active) | 98% (active) | 92.5% (active) | 83% (active) | 98% (active) | 89.5% (active) | 93% (active) | 99% (active) | 89.5% (active) | 36% | 56% | 89.5% (active) |
| c1cc[c]([Sn]([S]c2cccc3cccnc23)([S]c2cccc3cccnc23)[c]2ccccc2)cc1 | 98% (active) | 99% (active) | 96.8% (active) | 99% (active) | 100% (active) | 98% (active) | 98% (active) | 99% (active) | 98% (active) | 98% (active) | 98% (active) | 95.5% (active) | 98% (active) | 99% (active) | 95.9% (active) | 98% (active) | 99% (active) | 97.6% (active) |
| CC(=O)N1c2ccccc2C2=NN=C(N(C)C)SC21 (configuration not stated) | 6% | 98% (active) | 85.3% (active) | -15% | 98% (active) | 90% (active) | 0% | 98% (active) | 83.8% (active) | -20% | 97% (active) | 83.8% (active) | -14% | 99% (active) | 87.3% (active) | 1% | 97% (active) | 80.5% (active) |
| COc1cccnc1/C=N/NC(N)=S | -4% | 58% | 69.5% | -4% | 59% | 69.9% | -4% | 63% | 73.9% (active) | -6% | 19% | 48.5% | 0% | 60% | 75.5% (active) | -5% | 70% (active) | 71.9% (active) |
| Cc1ccc(-c2c3c(cc4cc(C)ccc24)C(=O)OC3=O)cc1 | 12% | 26% | 14.8% | -2% | 12% | 6.85% | -1% | 27% | 17.9% | 4% | 6% | 15.2% | 1% | 4% | 15.8% | -2% | 25% | 32.9% |
| O=[N+]([O-])c1ccc(Cc2nc3ccccc3s2)cc1 | 32% | 82% (active) | 36.8% | 27% | 95% (active) | 14.2% | 47% | 96% (active) | 6.3% | 32% | 53% | 22.4% | 41% | 97% (active) | 65.4% | 52% | 93% (active) | 30.9% |
| COC(=O)c1n[nH]c(C)c1N=NN1CCC(C(N)=O)CC1 | 30% | 98% (active) | 98.3% (active) | -8% | 99% (active) | 99.2% (active) | -13% | 99% (active) | 98.8% (active) | -1% | 99% (active) | 97.8% (active) | -5% | 98% (active) | 98.2% (active) | 36% | 99% (active) | 99.2% (active) |
| CC1CC(C)CC(NC2=NCCO2)C1 (configuration not stated) | 13% | -5% | -4.1% | 6% | -5% | 22.2% | 12% | 13% | 21.6% | 11% | 7% | 27.6% | 27% | 15% | 7.8% | 8% | -12% | 21.1% |
| CC(/C(=N/NC(=O)C(N)=O)c1c(Cl)ccc(Cl)c1O)C1(O)C(=O)Nc2ccccc21 (configuration not stated) | 9% | 53% | 53.8% | 2% | 29% | 57.4% | 9% | 53% | 52.5% | 14% | 18% | 20.5% | 4% | 52% | 44% | 9% | 32% | 86.5% (active) |
| Cc1ccc(C2SCc3nc4ccccc4n32)cc1 (configuration not stated) | -4% | 51% | 31.2% | -38% | 39% | 20.8% | -26% | 57% | 49.1% | 2% | 46% | 34% | -2% | 93% (active) | 70.4% (active) | 13% | 86% (active) | 48.9% |
| CCN(CC)c1ccc(N=Nc2ccc(-c3nc4cccn(C)c-4n3)cc2)cc1 | 8% | 8% | 80.2% (active) | -5% | -5% | 79.2% (active) | -13% | -13% | 76.7% (active) | -2% | -2% | 80.2% (active) | 9% | 9% | 84.3% (active) | -4% | -4% | 82% (active) |
| Cc1cccc(C)c1N1C(=O)C(=O)C(c2nc3ccccc3s2)/C(=N/NC(=O)c2ccccc2O)C1=O (configuration not stated) | 26% | 26% | 71.9% (active) | 16% | 16% | 56.2% | 26% | 26% | 48.9% | 21% | 21% | 69.5% | 19% | 19% | 66% | 34% | 34% | 48.5% |
| CCCN(CCC)CC(O)c1cc(-c2ccccc2)nc2c(Cl)cc(Cl)cc12 (configuration not stated) | 3% | 90% (active) | 98.3% (active) | -2% | 100% (active) | 98.2% (active) | 2% | 81% (active) | 98% (active) | -5% | 99% (active) | 97.8% (active) | -1% | 99% (active) | 98.2% (active) | -2% | 94% (active) | 92.2% (active) |
| CCN(CC)CCOc1ccc(/C=C(\C#N)c2ccc(OC)cc2)cc1 | 24% | 83% (active) | 74.5% (active) | 17% | 96% (active) | 62.5% | 40% | 97% (active) | 85.9% (active) | 34% | 90% (active) | 82.8% (active) | 44% | 95% (active) | 68.5% | 24% | 84% (active) | 75.8% (active) |
| CCNCCNc1cc(O)c2c(c1O)C(=O)c1ccccc1C2=O | 73% (active) | 98% (active) | 87.2% (active) | 92% (active) | 98% (active) | 84.9% (active) | 78% (active) | 98% (active) | 83.5% (active) | 30% | 83% (active) | 67.8% | 96% (active) | 98% (active) | 78.5% (active) | 91% (active) | 98% (active) | 91.7% (active) |
| CCCCCCCCCCCC1=NCCN1CCNCCCC | 6% | 75% (active) | 36.6% | 5% | 90% (active) | 98.7% (active) | 6% | 96% (active) | 44.2% | 9% | 66% | 97.3% (active) | 4% | 79% (active) | 98.4% (active) | 11% | 92% (active) | 98.8% (active) |
| Cc1cc(Br)c(N2C3=C(CC4=C2CCCC4=O)C(=O)CCC3)c(Br)c1 | 17% | 90% (active) | 96.8% (active) | 7% | 89% (active) | 97.8% (active) | -3% | 80% (active) | 97.8% (active) | 10% | 94% (active) | 93.5% (active) | -10% | 95% (active) | 98.2% (active) | 16% | 97% (active) | 97.8% (active) |
| NC(=O)/C(=N\NC(=O)c1cc2ccccc2cc1O)C1C(=O)N(c2ccccc2)N=C1N (configuration not stated) | 15% | 15% | 71.5% (active) | 6% | 6% | 43.4% | 7% | 7% | 20.7% | 16% | 16% | 11.7% | 2% | 2% | 50.1% | 25% | 25% | 67.4% |
